Screens (PubChem BioAssay)
ELG1 repair inh = ELG1-dependent DNA repair inhibition. HEK293T ELG1-luciferase reporter, luminescence, 16 h; DNA damage induced by 5-fluorouridine. Potency, µM (titrated, usually from 46.1 µM), inactives show at the highest dose activity change, negative = inhibition, most hits filed as inhibitors. hit rate 2.3% among 330,000. AID 504467; note: % is set by controls: 0 for no effect and ±100 for the full control effect; nearly all actives have a fitted effect of over 55% in size
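Overnight (16 hr) co-exposure of 2,000 cells/well to 5-fluorouridine and compound at 37 °C preceded detection. Luciferase was quantified via ONE-Glo luminescence; loss of signal denotes inhibition.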
KB-V1 cytotox = KB-V1 MDR subline cytotoxicity; KB-V1 MDR cells viability, CellTiter-Glo, 72 h; Potency, µM (highest dose often 46.1 µM), actives largely listed as cytotoxic; hit rate 3.4% among 400,000; note: % is set by controls: 0 for no effect and ±100 for the full control effect; nearly all actives have a fitted effect of over 60% in size
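KB-V1 cells (P-gp-expressing MDR subline of KB-3-1) in phenol-red-free DMEM with 10% FBS were exposed to library compounds over a concentration series for 72 h at 37 degrees C. Viability read by CellTiter-Glo luminescence; concentration-effect curves fitted after normalization.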
SW480 rereplic = inducers of DNA re-replication in SW480 colon cancer cells. SW480 DNA re-replication, Hoechst DNA content imaging, 48 h. Potency, µM (top dose mostly 46.1 µM), for the others: top-dose re-replication activation, hits mostly activators. hit rate 1.8% among 340,000; note: % of control where 0% means no effect; nearly all actives have a fitted effect of over 55% in size
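Image-based read-out: total Hoechst fluorescence of nuclei (405 nm excitation, 500-530 nm emission), with hits raising the fraction of high-intensity nuclei. SW480 colon cells incubated 48 hr with compounds at 37 C.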
MCF10A rereplic = induces DNA re-replication in MCF 10a normal breast cells. AID 624296. Potency, µM (highest dose often 46.1 µM), for inactives: at the top dose activity, positive = re-replication, most hits filed as activators. MCF 10A DNA re-replication, Hoechst nuclear intensity, 48 h. hit rate 2.9% among 350,000; note: % of control where 0% means no effect; nearly all actives have a fitted effect of over 50% in size
KB-3-1 cytotox = kills parental KB-3-1 adenocarcinoma cells; KB-3-1 viability, CellTiter-Glo ATP luminescence, 72 h; hit rate 1.4% among 400,000; Potency, µM (doses to about 46.1 µM), actives largely listed as cytotoxic; note: % is set by controls: 0 for no effect and ±100 for the full control effect; nearly all actives have a fitted effect of over 60% in size
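Viability of parental KB-3-1 cells, measured by CellTiter-Glo luminescence, followed a 72 h incubation at 37 °C with pinned compounds in phenol-red-free DMEM containing 10% FBS.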
* marks the source's active call; other numbers are inactive results; i = inactive; ? = inconclusive; / = no result given; [ ] = another dose, or the depositor's remark. Rows were chosen to be rich in hits. Some 8.1% of all compounds tested hit in one or more screens of this group. Calls come from the whole dose curve; as a rule, active = well fitted curve in the direction sought with a large enough effect; inconclusive = small, poorly fitted or top-dose-only effect, or another doubt; inactive = no such curve, though single readings can be large; an effect the other way counts as inactive or inconclusive. Potency is the fitted concentration of half-maximal effect.

SMILES	ELG1 repair inh	KB-V1 cytotox	SW480 rereplic	MCF10A rereplic	KB-3-1 cytotox
COc1ccc(-c2csc(NC(=O)CS(=O)(=O)c3ccc(F)cc3)n2)cc1OC	?	i	0%	6%	i
O=C(NCCCN1CCN(CCCNC(=O)c2cccc(Cl)c2)CC1)c1cccc(Cl)c1	4%	?	1%	?	i
O=C(OCC(=O)N1CCCCC1)c1c[nH]c2ccccc12	?	21µM*	3%	0%	i
O=C1C=CC(=O)N1CCCCCCN1C(=O)C=CC1=O	23µM*	18µM*	12µM*	3.7µM*	?
COC(=O)c1sc(N2CCN(c3ccc(Cl)cc3)CC2)nc1N	23µM*	?	-142%	1%	i
COc1c2c(c3c(c1OC)c(=O)c1ccccc1n3C)OCO2	/	13µM*	15%	10%	i
Cn1nc(C(=O)Nc2cccc(C(=O)NC3CC3)c2)c2ccccc2c1=O	-2%	i	-3%	0%	i
CCOc1ccc2c(c1)C(C)=CC(C)(C)N2	27%	i	0%	?	i
CCN(CC)c1ccccc1/C=C/[n+]1ccc(CCCCI)c2ccccc21	/	?	/	/	3.7µM*
O=C(c1cccc(C(F)(F)F)c1)N1CCC(O)(CS(=O)(=O)Cc2ccc(Cl)cc2)CC1	?	12µM*	0%	8%	i
COc1ccccc1OC(=O)CCN1c2ccccc2Sc2ccccc21	3%	i	-2%	3%	i
O=C(N/N=C/c1cccc(F)c1)c1c(O)c2ccccc2[nH]c1=O	?	?	-6%	-21%	?
CN1C(=O)/C(=C2\SC(=S)N(CC3CCCO3)C2=O)c2ccccc21 (stereo not drawn)	-3%	/	/	/	/
CN(C)C(=O)c1ccc(S(=O)(=O)NCc2ccccc2Cl)s1	/	i	/	/	i
CN1CCCC1CCNc1ncnc2ccc(-c3ccc4c(c3)OCO4)cc12 (stereo not drawn)	/	?	/	/	i
C=C1C=C(C(F)F)n2ncc(C(=O)N3CCCCC3)c2N1	/	i	/	/	?
CCc1cc2c(=O)c(-c3ccc4c(c3)OCCO4)coc2cc1OS(C)(=O)=O	?	?	9.2µM*	11%	?
CN1c2ccccc2C(C)(C)C12C=Nc1c(cc(N3CCOCC3)c3ccccc13)O2 (stereo not drawn)	-4%	i	21µM*	7.3µM*	?
Cc1ccc(-c2nc3cc(C)ccc3o2)cc1	?	i	-1%	2%	i
COc1cc(CNn2nnnc2N)cc(Br)c1OCC(=O)NC(C)(C)C	-21%	i	2%	-188%[0.0737 µM]	i
COc1cc(/C=N/Nc2ccc(F)cc2F)cc(OC)c1O	?	i	0%	16µM*	i
COc1ccc(-c2cc(C(=O)Oc3ccc([N+](=O)[O-])cc3)c3ccccc3n2)cc1	?	i	?	18µM*	i
O=C(Nc1ccc(F)cc1)N1CCN(c2ccc3nnc(-c4ccc(F)cc4)n3n2)CC1	7.3µM*	i	6%	19%	i
Cc1cc(CN2CCN(CC(=O)Nc3cc(Cl)ccc3-n3cncn3)CC2)no1	-5%	i	?	-2%	i
CC1(C(=O)Nc2ccc(Cl)c(Cl)c2)CCN1C(=O)Cc1ccc(-c2ccccc2)cc1 (stereo not drawn)	/	?	/	/	i
SMILES	ELG1 repair inh	KB-V1 cytotox	SW480 rereplic	MCF10A rereplic	KB-3-1 cytotox
O=C(NC(=S)N1CCN(Cc2ccc3c(c2)OCO3)CC1)c1cccc(Br)c1	-22%	7.3µM*	0%	11%	?
O=C(NCCCN1CCOCC1)c1ccc(Sc2ccccc2Cl)c([N+](=O)[O-])c1	?	13µM*	?	?	?
Nc1cc(Cl)ccc1C(=O)OCC(=O)N1CCCCCC1	0%	i	-9%	?	i
O=C(/C=C/c1ccco1)NC(=S)Nc1ccc(N2CCOCC2)c(Cl)c1	15%	?	5.2µM*	?	4.1µM*
CCOc1ccc(NS(=O)(=O)c2ccc(NS(=O)(=O)c3ccc(SC)cc3)cc2)cc1	-9%	23µM*	0%	?	i
O=C(NCc1ccc2c(c1)OCO2)c1nc(S(=O)(=O)Cc2ccccc2F)ncc1Cl	-12%	i	11%	-9%	i
